Measured values: PubChem BioAssay (Tox21)
Records with an inconclusive call do not appear. Where a call stands in place of a potency, no number is given. Values without a mark were called inactive. Activity calls are given as the source filed them. Unless noted, calls follow the shape of the dose curve; as a rule, active = well fitted curve in the direction sought with a large enough effect in the repeat runs; inconclusive = weak or mixed curves; inactive = no such curve, though single readings can be large; an effect the other way counts as inactive or inconclusive.

How the values were obtained:
[1] = qHTS assay to identify aromatase inhibitors - cell viability counter screen (AID 743084);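 also: cells stimulated with testosterone during compound exposure; nearly all actives have a fitted effect of over 55% in size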
[2] = biological target: Peroxisome proliferator-activated receptor gamma (Homo sapiens) (UniProt P37231); assay: qHTS assay to identify small molecule agonists of the peroxisome proliferator-activated receptor gamma (PPARg) signaling pathway (AID 743094; active = well fitted activation curve with a large enough effect in the signal ratio in the repeat runs, not every such curve was filed as active; the % refers to the signal ratio)
How it was run: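 Beta-lactamase FRET fluorescence was the read-out after a 1 h room-temperature substrate step, following 17 h compound treatment at 37C of HEK293H cells expressing a UAS-driven bla reporter responsive to PPARg.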

[3] = qHTS assay to identify small molecule antagonists of the peroxisome proliferator-activated receptor gamma (PPARg) signaling pathway - cell viability counter screen (AID 743194); also: nearly all actives have a fitted effect of over 55% in size
How it was run: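 PPARg-UAS-bla HEK293H cells were plated, rested 5 h at 37 C, then treated with compounds plus rosiglitazone (50 nM final) for 17 h at 37 C; viability was then read by CellTiter-Glo luminescence after 30 min at room temperature.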

[4] = qHTS assay for small molecule agonists of the antioxidant response element (ARE) signaling pathway - cell viability counter screen (AID 743203; calls by dose curve; also: nearly all actives have a fitted effect of over 55% in size)
How it was run: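 HepG2 cells carrying ARE-driven beta-lactamase; 2,000 cells/well; 5 hrs plating; compound pinned from DMSO; 16 hrs 37C/5% CO2; CellTiter-Glo added; 30 min RT; luminescence.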

[5] = qHTS assay for small molecule activators of the heat shock response signaling pathway - cell viability counter screen (AID 743209); also: nearly all actives have a fitted effect of over 50% in size
How it was run: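 Luminescence from CellTiter-Glo, added after the beta-lactamase FRET read, gave the viability signal. Cells were HSE-bla HeLa treated with DMSO-dissolved compounds for 5 h at 37 C following overnight plating.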

[6] = qHTS assay to identify small molecule antagonists of the peroxisome proliferator-activated receptor delta (PPARd) signaling pathway - cell viability counter screen (AID 743213); also: nearly all actives have a fitted effect of over 50% in size
How it was run: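 Same-well viability: cells pre-incubated 5 h, dosed with compound plus 300 nM L165041, kept 17 h at 37 C, FRET substrate 2 h RT, then CellTiter-Glo 30 min RT and luminescence.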

[7] = biological target: Bile acid receptor (Homo sapiens) (UniProt Q96RI1); assay: qHTS assay to identify small molecule antagonists of the farnesoid-X-receptor (FXR) signaling pathway (AID 743217; active = well fitted inhibition curve with a large enough effect in the signal ratio in the repeat runs, not every such curve was filed as active; the % refers to the signal ratio)
How it was run: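 HEK 293T FXR-UAS-bla, 5000 cells/well; compound + CDCA 50 uM final; 16 h, 37 °C; B/G FRET substrate 2 h RT; fluorescence.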

[8] = qHTS assay to identify small molecule agonists of the farnesoid-X-receptor (FXR) signaling pathway - cell viability counter screen (AID 743218); also: nearly all actives have a fitted effect of over 45% in size
How it was run: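 HEK 293T FXR-bla cells; 5 h pre-incubation, 16 h compound exposure at 37 C; LiveBLAzer substrate 2 h RT, then CellTiter-Glo 30 min RT, luminescence.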

[9] = qHTS assay to identify small molecule antagonists of the farnesoid-X-receptor (FXR) signaling pathway - cell viability counter screen (AID 743221; active = well fitted cell-killing curve with a large enough effect in the repeat runs, not every such curve was filed as active; also: nearly all actives have a fitted effect of over 50% in size)
How it was run: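 After a 5 h settling period, FXR-bla HEK 293T cells receive compound and chenodeoxycholic acid (50 uM final) and incubate 16 h at 37 C; CellTiter-Glo luminescence, read after 30 min at room temperature, reports cell viability.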

[10] = biological target: Vitamin D3 receptor (Homo sapiens) (UniProt P11473); assay: qHTS assay to identify small molecule agonists of the vitamin D receptor (VDR) signaling pathway (AID 743222; calls by dose curve)
How it was run: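 VDR-bla cells, 2,000/well; 4 h preincubation 37C; cpd (DMSO) 16 h; LiveBLAzer B/G substrate 2 h RT; fluorescence intensity read.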

[11] = qHTS assay for small molecule activators of the heat shock response signaling pathway (AID 743210; active = well fitted activation curve with a large enough effect in the signal ratio in the repeat runs, with a control signal flat, not every such curve was filed as active; the % refers to the signal ratio;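 also: HeLa cells with beta-lactamase reporter driven by heat shock elements; series mostly up to about 63 µM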)
How it was run: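 Reporter gene assay: HeLa cells stably bearing an HSE-bla construct, compound treatment 5 h at 37 C, LiveBLAzer substrate 2.5 h at RT, fluorescence intensity.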

[12] = qHTS assay to identify small molecule agonists of the peroxisome proliferator-activated receptor delta (PPARd) signaling pathway - cell viability counter screen (AID 743211); also: nearly all actives have a fitted effect of over 55% in size
How it was run: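 qHTS cell viability: PPARd-bla HEK293H; 17 h cpd, 37C; CellTiter-Glo, luminescence at 30 min RT.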

[13] = biological target: Peroxisome proliferator-activated receptor delta (Homo sapiens) (UniProt Q03181); assay: qHTS assay to identify small molecule agonists of the peroxisome proliferator-activated receptor delta (PPARd) signaling pathway (AID 743212; calls by dose curve)
How it was run: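 A PPARd-bla HEK293H line with beta-lactamase under an Upstream Activator Sequence is treated with compounds at 37 C. Substrate loading for 2 h at room temperature precedes the fluorescence measurement.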

[14] = biological target: Peroxisome proliferator-activated receptor delta (Homo sapiens) (UniProt Q03181); assay: qHTS assay to identify small molecule antagonists of the peroxisome proliferator-activated receptor delta (PPARd) signaling pathway (AID 743215; active = well fitted inhibition curve with a large enough effect in the signal ratio in the repeat runs, not every such curve was filed as active; the % refers to the signal ratio;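 also: cells stimulated with agonist L165041 at 300 nM final during compound exposure; series mostly up to about 62 µM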)
How it was run: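 Read-out is beta-lactamase FRET fluorescence, measured 2 h after substrate addition at room temperature. Beforehand, UAS-bla HEK293H cells carrying the PPARd reporter were exposed to compounds with L165041 at 300 nM final for 17 h at 37 C.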

[15] = biological target: Peroxisome proliferator-activated receptor gamma (Homo sapiens) (UniProt P37231); assay: qHTS assay to identify small molecule antagonists of the peroxisome proliferator-activated receptor gamma (PPARg) signaling pathway (AID 743191; calls by dose curve; also: nearly all actives have a fitted effect of over 30% in size; also: potency is read from the fitted curve at half-maximal effect)
How it was run: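 GeneBLAzer PPARg UAS-bla HEK293H cells carrying a UAS-driven beta-lactamase reporter were plated at 3000 cells/well, preincubated 5 h at 37C, then given compound for 17 h at 37C; LiveBLAzer B/G FRET substrate was read after 1 h at room temperature.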

[16] = qHTS assay for small molecule agonists of the antioxidant response element (ARE) signaling pathway (AID 743202; active = well fitted activation curve with a large enough effect in the signal ratio in the repeat runs, not every such curve was filed as active; the % refers to the signal ratio)
How it was run: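 Compounds delivered in DMSO to ARE-bla HepG2 cells (2,000 cells/well, pre-incubated 5 h) and left 16 h at 37 C. LiveBLAzer B/G FRET substrate then added for 2 h at RT before fluorescence reading.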

[17] = biological target: Bile acid receptor (Homo sapiens) (UniProt Q96RI1); assay: qHTS assay to identify small molecule agonists of the farnesoid-X-receptor (FXR) signaling pathway (AID 743220; active = well fitted activation curve with a large enough effect in the signal ratio in the repeat runs, not every such curve was filed as active; the % refers to the signal ratio)
How it was run: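 Beta-lactamase reporter under UAS control in GeneBLAzer FXR HEK 293T cells (5000/well) measured with LiveBLAzer FRET substrate after 2 h at room temperature. Compound exposure lasted 16 h at 37C.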

[18] = qHTS assay to identify small molecule that activate the aryl hydrocarbon receptor (AhR) signaling pathway - cell viability counter screen (AID 743086);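 also: HepG2 liver cells carrying the AhR DRE luciferase reporter; series mostly up to about 70 µM; nearly all actives have a fitted effect of over 45% in size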
How it was run: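 HepG2-AhR-luc (HG2L7.5c1) cells, 4000/well, were preincubated 5 h at 37C, exposed to compound in qHTS format for 24 hr at 37C, then given CellTiter-Fluor for 30 min; viability was read as fluorescence in the reporter wells.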

[19] = biological target: Vitamin D3 receptor (Homo sapiens) (UniProt P11473); assay: qHTS assay to identify small molecule antagonists of the vitamin D receptor (VDR) signaling pathway (AID 743223; active = well fitted inhibition curve with a large enough effect in the signal ratio in the repeat runs, not every such curve was filed as active; the % refers to the signal ratio)
How it was run: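 Reporter line VDR-bla; stimulus 1alpha,25-(OH)2 vitamin D3, 3 nM final; compound co-addition, 16 h 37C/5% CO2; LiveBLAzer B/G substrate 2 h RT; fluorescence intensity.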

Sequence of Vitamin D3 receptor (Homo sapiens) (P11473 whole entry, looked up): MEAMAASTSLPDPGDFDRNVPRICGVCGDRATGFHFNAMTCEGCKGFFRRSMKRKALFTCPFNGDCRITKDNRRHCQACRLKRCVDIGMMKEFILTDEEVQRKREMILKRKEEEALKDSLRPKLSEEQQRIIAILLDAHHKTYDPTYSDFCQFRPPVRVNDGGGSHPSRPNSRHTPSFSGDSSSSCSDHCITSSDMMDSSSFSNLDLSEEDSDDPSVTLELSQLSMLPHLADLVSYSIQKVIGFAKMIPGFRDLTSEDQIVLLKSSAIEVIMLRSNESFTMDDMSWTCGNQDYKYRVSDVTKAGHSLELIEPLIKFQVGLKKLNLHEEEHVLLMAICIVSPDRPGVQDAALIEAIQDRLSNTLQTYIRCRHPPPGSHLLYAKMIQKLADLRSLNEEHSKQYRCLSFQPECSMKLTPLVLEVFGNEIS
Sequence of Peroxisome proliferator-activated receptor delta (Homo sapiens) (Q03181 whole entry, looked up): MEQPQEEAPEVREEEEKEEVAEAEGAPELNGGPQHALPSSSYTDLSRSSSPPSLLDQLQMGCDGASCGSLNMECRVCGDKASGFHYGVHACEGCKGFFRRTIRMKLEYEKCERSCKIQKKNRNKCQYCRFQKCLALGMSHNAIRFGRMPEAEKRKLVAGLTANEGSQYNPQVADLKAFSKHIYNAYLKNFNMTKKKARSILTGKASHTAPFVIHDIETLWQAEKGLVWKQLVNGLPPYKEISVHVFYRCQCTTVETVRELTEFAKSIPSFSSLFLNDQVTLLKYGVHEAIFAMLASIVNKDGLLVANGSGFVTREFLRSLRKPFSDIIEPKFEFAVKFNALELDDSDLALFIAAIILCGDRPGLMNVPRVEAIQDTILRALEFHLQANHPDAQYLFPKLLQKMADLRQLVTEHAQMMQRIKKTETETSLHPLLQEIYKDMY
Sequence of Bile acid receptor (Homo sapiens) (Q96RI1 whole entry, looked up): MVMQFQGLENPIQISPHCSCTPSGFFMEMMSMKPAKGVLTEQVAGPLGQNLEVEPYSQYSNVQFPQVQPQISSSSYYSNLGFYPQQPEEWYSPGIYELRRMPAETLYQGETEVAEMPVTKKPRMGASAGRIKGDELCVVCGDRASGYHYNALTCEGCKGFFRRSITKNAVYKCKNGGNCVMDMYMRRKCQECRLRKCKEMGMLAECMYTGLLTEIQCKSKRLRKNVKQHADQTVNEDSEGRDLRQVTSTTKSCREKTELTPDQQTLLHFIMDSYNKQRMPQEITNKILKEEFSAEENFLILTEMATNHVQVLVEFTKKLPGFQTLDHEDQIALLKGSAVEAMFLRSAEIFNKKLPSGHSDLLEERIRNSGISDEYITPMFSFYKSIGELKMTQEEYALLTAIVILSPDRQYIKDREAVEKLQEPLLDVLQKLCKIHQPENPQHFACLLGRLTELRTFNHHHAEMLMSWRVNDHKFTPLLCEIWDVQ
Sequence of Peroxisome proliferator-activated receptor gamma (Homo sapiens) (P37231 whole entry, looked up): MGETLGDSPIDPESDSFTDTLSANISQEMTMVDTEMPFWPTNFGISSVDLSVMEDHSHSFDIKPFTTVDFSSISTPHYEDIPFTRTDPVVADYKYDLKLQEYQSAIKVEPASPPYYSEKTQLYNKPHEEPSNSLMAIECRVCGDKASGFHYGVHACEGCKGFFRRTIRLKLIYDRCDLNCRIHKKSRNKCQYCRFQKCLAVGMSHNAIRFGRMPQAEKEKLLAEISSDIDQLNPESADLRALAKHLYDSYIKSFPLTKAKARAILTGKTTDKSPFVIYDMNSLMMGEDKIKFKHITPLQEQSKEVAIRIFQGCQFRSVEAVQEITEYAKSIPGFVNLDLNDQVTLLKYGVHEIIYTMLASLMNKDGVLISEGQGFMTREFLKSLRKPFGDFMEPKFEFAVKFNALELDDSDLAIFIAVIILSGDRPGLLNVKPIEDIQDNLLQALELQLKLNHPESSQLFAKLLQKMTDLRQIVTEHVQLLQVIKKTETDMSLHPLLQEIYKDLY

Row | Compound | Potency [1] | Potency [2] | outcome [3] | outcome [4] | outcome [5] | outcome [6] | outcome [7] | outcome [8] | outcome [9] | outcome [10] | outcome [11] | outcome [12] | outcome [13] | outcome [14] | Potency [15] | Potency [16] | outcome [17] | Potency [18] | outcome [19]
1 | CC(C)=CCC/C(C)=C/C#N | inactive | inactive | inactive | inactive | inactive | inactive | inactive | inactive | inactive | inactive |  |  |  |  |  |  |  |  | 
2 | C=CCCCCCCCCC(=O)OCC | inactive | inactive | inactive | inactive | inactive | inactive |  | inactive | inactive | inactive | inactive | inactive | inactive | inactive |  |  |  |  | 
3 | CN(C)CCCN(C)CCCN(C)C | inactive | inactive | inactive | inactive | inactive | inactive | inactive | inactive | inactive |  | inactive | inactive |  | inactive | inactive | inactive | inactive |  | 
4 | CO[C@@]1(NC(=O)C(C(=O)O)c2ccc(O)cc2)C(=O)N2C(C(=O)O)=C(CSc3nnnn3C)CO[C@@H]21 (stereo not given in full) | inactive | inactive | inactive | inactive | inactive | inactive |  |  | inactive | inactive | inactive | inactive | inactive | inactive |  | inactive |  | inactive | inactive
5 | CCCn1cc[n+](C)c1C | inactive |  | inactive | inactive | inactive | inactive |  | inactive | inactive | inactive | inactive | inactive | inactive | inactive |  |  |  | inactive | inactive
6 | CCOC(=O)c1ccccc1 | inactive | inactive | inactive | inactive | inactive | inactive |  | inactive | inactive | inactive | inactive | inactive | inactive | inactive | inactive | inactive |  |  | inactive
7 | O=C(c1ccccc1O)c1ccccc1O | inactive | inactive |  | inactive |  | inactive | inactive | inactive | inactive | inactive | inactive | inactive | inactive |  | 43.2 µM (active) |  | inactive | inactive | inactive
8 | Cc1ccc(C(=O)c2ccccc2)cc1 | inactive | inactive | inactive | inactive |  | inactive | inactive | inactive | inactive | inactive | inactive | inactive | inactive | inactive |  | inactive |  |  | inactive
9 | CN1CCN(c2cc3c(nn2)Oc2ccccc2N3C)CC1 | inactive | inactive | inactive | inactive |  | inactive |  | inactive | inactive | inactive |  | inactive | inactive | inactive |  | inactive |  |  | inactive
10 | CC/C=C\CCOC(C)OCC (stereo not given) | inactive | inactive | inactive |  | inactive | inactive |  | inactive | inactive |  | inactive | inactive | inactive | inactive | inactive |  |  | inactive | 
11 | CC1OC1C1CCC2(C)OC2C1 (stereo not given) | inactive | inactive |  | inactive | inactive | inactive |  | inactive | inactive | inactive |  | inactive |  |  | inactive | inactive |  | inactive | 
12 | CNCCO | inactive | inactive | inactive | inactive | inactive | inactive | inactive |  | inactive |  |  | inactive | inactive | inactive | inactive |  |  |  | 
13 | C[N+](C)(C)CCCCCCCCCC[N+](C)(C)C | inactive | inactive | inactive | inactive | inactive | inactive |  | inactive | inactive | inactive |  | inactive |  |  |  | inactive |  | inactive | inactive
14 | COc1cc(-c2ccc(=O)[nH]n2)ccc1OC(F)F | inactive | inactive | inactive | inactive | inactive | inactive | inactive |  | inactive |  | inactive | inactive |  |  |  | inactive | inactive | inactive | 
15 | CC1=NS(=O)(=O)c2cc(Cl)ccc2N1 | inactive | inactive | inactive | inactive | inactive | inactive |  | inactive | inactive |  | inactive | inactive | inactive | inactive |  | inactive |  | inactive | 
16 | OCCc1ccccn1 | inactive | inactive | inactive | inactive | inactive | inactive |  | inactive | inactive | inactive |  | inactive | inactive | inactive |  | inactive |  | inactive | inactive
17 | NO | inactive |  | inactive | inactive | inactive | inactive |  | inactive | inactive | inactive | inactive | inactive |  |  |  | inactive |  | inactive | 
18 | Cc1c(N)c(=O)n(-c2ccccc2)n1C | inactive |  | inactive | inactive |  | inactive |  | inactive | inactive | inactive | inactive | inactive |  |  |  |  |  | inactive | 
